Experimental data from PubChem BioAssay (NCATS).
Records with an inconclusive call do not appear. The source made the active and inactive calls. Calls come from the whole dose curve; as a rule, active = well fitted curve in the direction sought with a large enough effect; inconclusive = small, poorly fitted or top-dose-only effect, or another doubt; inactive = no such curve, though single readings can be large; an effect the other way counts as inactive or inconclusive.

Assays:
CRL-7250 = normal cell line; assay: Cytotoxic Profiling of Annotated Libraries Using Quantitative High-Throughput Screening (AID 1296008); settings: Five cell lines viability, CellTiter-Glo ATP luminescence, 48-72 h; max response: hits give low values; note: nearly all actives have a fitted effect of over 60% in size; for max response: % is set by controls: 0 for no effect and ±100 for the full control effect
How it was run: (§1)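 Compounds were pin-transferred onto cells and incubated 48 or 72 hr at 37 degree Celsius, 95% humidity. CellTiter-Glo was added, plates sat 10 min at room temperature, then ATP-coupled luminescence was imaged as the viability read-out.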

HEK293 = assay: as above; settings: Five cell lines viability, CellTiter-Glo ATP luminescence, 48-72 h; max response: hits give low values
How it was run: as §1

HaCat [1] = assay: as above; settings: Five cell lines viability, CellTiter-Glo ATP luminescence, 48-72 h; max response: hits give low values
How it was run: as §1

KB-3-1 = assay: as above; settings: Five cell lines viability, CellTiter-Glo ATP luminescence, 48-72 h; max response: hits give low values
How it was run: as §1

NIH3T3 = assay: as above; settings: Five cell lines viability, CellTiter-Glo ATP luminescence, 48-72 h; max response: hits give low values
How it was run: as §1

HACAT [2] = assay: qHTS assay to identify novel small-molecules to repurpose for Merkel cell carcinoma treatment (AID 1296009); settings: MCC and control cell lines, CellTiter-Glo viability, 72 h; at 44.8 µM (top of the series) unless noted; note: nearly all actives have a fitted effect of over 60% in size
How it was run: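 Cells exposed to NPC (8-point) and MIPE (11-point) compound dilutions for 72 hr at 37 degree celsius; viability read by CellTiter-Glo luminescence, normalized to no-cell and DMSO in-plate controls.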

C33A = assay: Primary qHTS to identify gynecologic anti-cancer compounds using libraries of approved drugs and bioactive compounds (AID 1345084); settings: Gynecologic cancer cell panel viability, ATPlite luminescence, 48 h; series mostly up to 57.5 µM; note: % is set by controls: 0 for no effect and ±100 for the full control effect; nearly all actives have a fitted effect of over 55% in size
How it was run: (§2)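 Luminescence from the ATPlite ATP-monitoring reagent indicates viable cell number; lower signal means cytotoxicity. Cells received compound 16 h after seeding and were exposed for 48 h across five concentrations.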

CAOV3 = assay: as above; settings: Gynecologic cancer cell panel viability, ATPlite luminescence, 48 h; series mostly up to 57.5 µM
How it was run: as §2

CASKI = assay: as above; settings: Gynecologic cancer cell panel viability, ATPlite luminescence, 48 h; series mostly up to 57.5 µM
How it was run: as §2

Es-2 = assay: as above; settings: Gynecologic cancer cell panel viability, ATPlite luminescence, 48 h; series mostly up to 57.5 µM
How it was run: as §2

HeLa = assay: as above; settings: Gynecologic cancer cell panel viability, ATPlite luminescence, 48 h; series mostly up to 57.5 µM
How it was run: as §2

Hek293T = assay: as above; settings: Gynecologic cancer cell panel viability, ATPlite luminescence, 48 h, control line for the selectivity index; series mostly up to 57.5 µM
How it was run: as §2

JEG-3 = assay: as above; settings: Gynecologic cancer cell panel viability, ATPlite luminescence, 48 h; series mostly up to 57.5 µM
How it was run: as §2

OV90 = assay: as above; settings: Gynecologic cancer cell panel viability, ATPlite luminescence, 48 h; series mostly up to 57.5 µM
How it was run: as §2

COCC1OC(OC(C)(C)C2CCC3(C)C=C(C4CCC5C4(C)CC(O)C4OC(C(C)(C)O)CCC45C)CCC3O2)C(NC(C)=O)C(O)C1O (stereo not drawn)
inactive: outcome (CRL-7250) | max response (HEK293) 2.29% | outcome (HaCat [1]) | max response (KB-3-1) 7.28% | max response (NIH3T3) 1.37% | outcome (HACAT [2]) inactive [at 17.4 µM] | Potency (C33A) | Potency (CAOV3) | outcome (CASKI) | Potency (Es-2) | Potency (HeLa) | Potency (Hek293T) | Potency (JEG-3) | Potency (OV90)

CC(=O)OC1CC(=O)C2(C)C3CC4=C(OC(C)CC4=O)OC3(C)CCC2C1(C)C (stereo not drawn)
inactive: outcome (CRL-7250) | max response (HEK293) 2.23% | outcome (HaCat [1]) | outcome (KB-3-1) | max response (NIH3T3) 1.19% | outcome (HACAT [2]) inactive [at 17.4 µM] | Potency (C33A) | Potency (CAOV3) | outcome (CASKI) | Potency (Es-2) | Potency (HeLa) | Potency (Hek293T) | Potency (JEG-3) | Potency (OV90)

C/C=C(\C)C(=O)OC1CC2C(CC=C3CC(OC4CC(OC)C(OC5CC(OC)C(OC6CC(OC)C(OC7CC(OC)C(OC8CC(OC)C(OC9OC(CO)C(O)C(O)C9O)C(C)O8)C(C)O7)C(C)O6)C(C)O5)C(C)O4)CCC32C)C2(O)CCC(C(C)=O)C12C (stereo not drawn)
inactive: outcome (CRL-7250) | max response (HEK293) -12.4% | outcome (HaCat [1]) | max response (KB-3-1) 8.92% | outcome (NIH3T3) | outcome (HACAT [2]) inactive [at 9.27 µM] | activity change, negative = cytotoxicity (C33A) 4.48% [at 6.55 µM] | activity change, negative = cytotoxicity (CAOV3) -9.87% [at 6.55 µM] | activity change, negative = cytotoxicity (CASKI) -6.32% [at 6.55 µM] | activity change, negative = cytotoxicity (Es-2) 2.25% [at 6.55 µM] | activity change, negative = cytotoxicity (HeLa) 6.7% [at 6.55 µM] | activity change, negative = cytotoxicity (Hek293T) -0.353% [at 6.55 µM] | activity change, negative = cytotoxicity (JEG-3) 3.01% [at 6.55 µM] | activity change, negative = cytotoxicity (OV90) -1.21% [at 6.55 µM]

CCC(C)C(=O)O[C@H]1[C@@H](O[C@H]2O[C@H](CO)[C@@H](O)[C@H](O)[C@H]2O)O[C@H](CO)[C@@H](O)[C@@H]1O (stereo partly drawn)
inactive: max response (CRL-7250) -1.24% | max response (HEK293) -6.33% | outcome (HaCat [1]) | max response (KB-3-1) -0.199% | max response (NIH3T3) 2.16% | outcome (HACAT [2]) inactive [at 17.4 µM] | Potency (C33A) | Potency (CAOV3) | outcome (CASKI) | Potency (Es-2) | Potency (HeLa) | Potency (Hek293T) | Potency (JEG-3) | Potency (OV90)

O=C1OC(c2ccc(O)cc2)C(O)=C1Cc1ccccc1 (stereo not drawn)
inactive: max response (CRL-7250) 3.91% | max response (HEK293) 0.741% | outcome (HaCat [1]) | outcome (KB-3-1) | max response (NIH3T3) 4.9% | outcome (HACAT [2]) | Potency (C33A) | Potency (CAOV3) | outcome (CASKI) | Potency (Es-2) | Potency (HeLa) | Potency (Hek293T) | Potency (JEG-3) | Potency (OV90)

C[C@]1(O)CC[C@@H]2C(C(=O)O)=CO[C@@H](O[C@@H]3O[C@H](CO)[C@@H](O)[C@H](O)[C@H]3O)[C@@H]21
inactive: max response (CRL-7250) -9.18% | max response (HEK293) -5.73% | outcome (HaCat [1]) | max response (KB-3-1) 0.108% | max response (NIH3T3) 1.11% | outcome (HACAT [2]) | Potency (C33A) | Potency (CAOV3) | outcome (CASKI) | Potency (Es-2) | Potency (HeLa) | Potency (Hek293T) | Potency (JEG-3) | Potency (OV90)

O=C(Cc1ccccc1)OC[C@H]1O[C@H](O[C@H]2O[C@H](CO)[C@@H](O)[C@H](O)[C@H]2O)[C@H](O)[C@@H](O)[C@@H]1O
inactive: max response (CRL-7250) -5.14% | max response (HEK293) 4.52% | outcome (HaCat [1]) | max response (KB-3-1) 9.38% | max response (NIH3T3) 0.692% | outcome (HACAT [2]) inactive [at 17.4 µM] | Potency (C33A) | Potency (CAOV3) | outcome (CASKI) | Potency (Es-2) | Potency (HeLa) | Potency (Hek293T) | Potency (JEG-3) | Potency (OV90)

CC(C)(O)C(O)C(=O)OCc1ccc(O[C@@H]2O[C@H](CO)[C@@H](O)[C@H](O)[C@H]2O)cc1 (stereo partly drawn)
inactive: max response (CRL-7250) -9.18% | max response (HEK293) 2.94% | outcome (HaCat [1]) | outcome (KB-3-1) | max response (NIH3T3) -2.16% | outcome (HACAT [2]) inactive [at 17.4 µM] | Potency (C33A) | Potency (CAOV3) | outcome (CASKI) | Potency (Es-2) | Potency (HeLa) | Potency (Hek293T) | Potency (JEG-3) | Potency (OV90)

COc1cc2c(cc1O)C(c1ccc(O)cc1)C(C)C(C)C2 (stereo not drawn)
inactive: max response (CRL-7250) -22.8% | max response (HEK293) -21.2% | outcome (HaCat [1]) | max response (KB-3-1) -7.89% | max response (NIH3T3) -6.55% | outcome (HACAT [2]) | Potency (C33A) | Potency (CAOV3) | outcome (CASKI) | Potency (Es-2) | Potency (HeLa) | Potency (Hek293T) | Potency (JEG-3) | Potency (OV90)

COC(=O)C1=COC(OC2OC(CO)C(O)C(O)C2O)C2C(C)C(OC(C)=O)C(OC(=O)c3ccccc3)C12 (stereo not drawn)
inactive: max response (CRL-7250) -19.7% | max response (HEK293) -48.1% | outcome (HaCat [1]) | outcome (KB-3-1) | max response (NIH3T3) -45.7% | outcome (HACAT [2]) inactive [at 17.4 µM] | Potency (C33A) | Potency (CAOV3) | outcome (CASKI) | Potency (Es-2) | Potency (HeLa) | Potency (Hek293T) | Potency (JEG-3) | Potency (OV90)

COc1cccc(Cn2ncc3c4sc(S(C)=O)cc4n(C)c3c2=O)c1 (stereo not drawn)
inactive: max response (CRL-7250) 2.15% | max response (HEK293) -7.28% | outcome (HaCat [1]) | outcome (KB-3-1) | max response (NIH3T3) 2.83% | outcome (HACAT [2]) | Potency (C33A) | Potency (CAOV3) | outcome (CASKI) | Potency (Es-2) | Potency (HeLa) | Potency (Hek293T) | Potency (JEG-3) | Potency (OV90)

C[C@]12CC[C@@H]3c4ccc(O)cc4CC[C@H]3[C@@H]1C[C@@H](O[C@@H]1O[C@H](C(=O)O)[C@@H](O)[C@H](O)[C@H]1O)[C@@H]2O
inactive: max response (CRL-7250) 2.29% | max response (HEK293) -7.39% | outcome (HaCat [1]) | max response (KB-3-1) 4.13% | max response (NIH3T3) -7.98% | outcome (HACAT [2]) | Potency (C33A) | Potency (CAOV3) | outcome (CASKI) | Potency (Es-2) | Potency (HeLa) | Potency (Hek293T) | Potency (JEG-3) | Potency (OV90)
